Compound activity from PubChem BioAssay.
The list is not random: actives were taken first. Their share in the collection is about 2.7%.
TGFb inhibitor: inhibitors of TGF-b signaling; 410,000 tested, 1.2% active; Potency, µM (doses to about 46.1 µM), for inactives: at the top dose activity, negative = inhibition, actives largely listed as inhibitors; AID 588855; HepG2 CAGA-GFP TGF-b/SMAD3 reporter, GFP fluorescence, 18 h; TGF-beta stimulated, 500 pg/mL final; note: potency is the fitted concentration of half-maximal effect; % is set by controls: 0 for no effect and ±100 for the full control effect; nearly all actives have a fitted effect of over 65% in size
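Using HEPG2 CAGA-GFP reporter cells at 1000 cells/well, we pinned test compounds, stimulated with recombinant TGF-beta (500 pg/mL final) and measured total well GFP after 18 h.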
S2 tox: viability counter-screen for ATXN expression inhibitors; Potency, µM (titrated, usually from 56.7 µM), usual class: cytotoxic; S2 cells (HEK-293 line with an ATXN2-luciferase reporter) viability, CellTiter-Fluor protease fluorescence, 24 h; 400,000 tested, 0.49% active; note: potency is the fitted concentration of half-maximal effect; nearly all actives have a fitted effect of over 40% in size
ATXN2 expr inh: reduces ATXN2 reporter expression in HEK-293 cells. HEK-293 ATXN2-luciferase reporter, luminescence, 24 h. Potency, µM (top dose mostly 57 µM), for the others: at the top dose activity change, negative = inhibition, usual class: inhibitors. 360,000 tested, 0.72% active; note: potency is the fitted concentration of half-maximal effect; % is set by controls: 0 for no effect and ±100 for the full control effect; nearly all actives have a fitted effect of over 55% in size
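qHTS (up to 57 uM final) was run with 24 h compound exposure of reporter cells at 37 °C. Each well was multiplexed: SteadyGlo luminescence measured ATXN2-luciferase expression after a fluorogenic Gly-Phe-AFC viability readout (25 uM final).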
12-LOX inh: inhibitors of human 12S-lipoxygenase ALOX12. P18054. purified 12hLO, xylenol orange hydroperoxide absorbance. Potency, µM (titrated, usually from 108 µM), for inactives: at the top dose activity change, negative = inhibition, usual class: inhibitors. 580,000 tested, 1.1% active. AID 1671190; note: potency is the fitted concentration of half-maximal effect; % is set by controls: 0 for no effect and ±100 for the full control effect
Target sequence (P18054 whole entry, looked up): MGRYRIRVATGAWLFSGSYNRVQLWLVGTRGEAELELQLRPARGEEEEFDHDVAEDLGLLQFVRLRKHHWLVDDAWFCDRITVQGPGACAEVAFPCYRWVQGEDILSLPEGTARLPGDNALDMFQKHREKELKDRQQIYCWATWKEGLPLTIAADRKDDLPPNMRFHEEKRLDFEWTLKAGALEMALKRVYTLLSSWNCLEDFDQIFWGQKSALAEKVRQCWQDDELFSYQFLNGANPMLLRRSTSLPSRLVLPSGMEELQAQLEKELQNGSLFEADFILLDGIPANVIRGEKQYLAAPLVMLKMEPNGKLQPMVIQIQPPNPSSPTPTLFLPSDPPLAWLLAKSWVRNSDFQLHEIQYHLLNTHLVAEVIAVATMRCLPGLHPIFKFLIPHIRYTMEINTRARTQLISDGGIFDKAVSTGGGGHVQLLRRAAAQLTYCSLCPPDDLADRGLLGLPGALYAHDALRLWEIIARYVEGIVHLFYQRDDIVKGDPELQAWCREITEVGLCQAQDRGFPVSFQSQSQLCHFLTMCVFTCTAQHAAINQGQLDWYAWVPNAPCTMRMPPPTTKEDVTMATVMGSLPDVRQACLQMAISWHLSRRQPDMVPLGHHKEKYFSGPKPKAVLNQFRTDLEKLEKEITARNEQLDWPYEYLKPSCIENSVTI
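Hydroperoxide product was detected by ferrous iron/xylenol orange as the 573 to 405 nm absorbance ratio. Arachidonic acid at 40 uM (final) was turned over for 30 min at room temperature by 150 nM human 12hLO, pH 7.0 Hepes buffer, after 15 min compound preincubation.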
HepG2 tox: counter-screen for TGF-b inhibitors: cytotoxicity in HepG2 cells; HepG2 CAGA-GFP viability, ATP luminescence, 18 h; Potency, µM (titrated, usually from 46.1 µM), inactives show at the highest dose activity change, negative = cytotoxicity, hits mostly cytotoxic; 410,000 tested, 0.76% active; note: potency is the fitted concentration of half-maximal effect
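HepG2 CAGA-GFP cells (1000/well, DMEM with 1% FBS) received compound, then TGF-beta at 500 pg/mL final, and were incubated 18 hours at 37 degrees C. Viability was read by CellTiter-Glo luminescence. Media-only wells were set as complete cell-killing and DMSO as no toxicity.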
EBOV entry S4 rt: Ebola entry inhibition, ratio channel, screen 4; shares compounds with ATXN2 expr inh; Ebola pseudovirus entry assay, ratio channel; AC50, µM; 170 tested, 79% active; AID 1117308; calls by dose curve
EBOV entry S4 bl: Ebola entry inhibition, blue channel, screen 4. shares compounds with ATXN2 expr inh. Ebola virus entry assay, blue channel fluorescence ratio; Channel: blue. calls only. 170 tested, under 10 active; call rule not given here
EBOV entry S4 grn: Ebola entry inhibition, green channel, screen 4; shares compounds with ATXN2 expr inh; Ebola virus entry reporter assay, green fluorescence channel; Channel: green; calls only; 170 tested, under 10 active; AID 1117316; call rule not given here
SK-N-SH 3D tox: reduced viability of SK-N-SH 3D spheroids, orthogonal test. shares compounds with ATXN2 expr inh. SK-N-SH 3D spheroid viability, PI/Hoechst imaging, 72 h. Potency, µM (top dose mostly 30.7 µM), hits mostly inhibitors. 65 tested, 70% active. AID 1347135
SJ-GBM2 3D tox: reduced viability of SJ-GBM2 3D spheroids, orthogonal test. shares compounds with ATXN2 expr inh. SJ-GBM2 3D spheroid viability, PI/Hoechst imaging, 72 h. Potency, µM (titrated, usually from 30.7 µM), most hits filed as inhibitors. 65 tested, 80% active. AID 1347136
Daoy 3D tox: kills Daoy spheroids in orthogonal 3D test | shares compounds with ATXN2 expr inh | Daoy 3D spheroid viability, PI/Hoechst imaging, 72 h | Potency, µM (doses to about 30.7 µM), usual class: inhibitors | 65 tested, 50% active | AID 1347137
TC32 3D caspase: TC32 spheroid caspase-3/7 activation, orthogonal screen; Potency, µM (doses to about 30.7 µM), actives largely listed as inhibitors; shares compounds with ATXN2 expr inh; AID 1347138; 65 tested, 30% active; TC32 3D spheroids, caspase-3/7 fluorescence imaging, 24 h
TC32 spheroid: TC32 3D spheroid viability loss; shares compounds with ATXN2 expr inh; TC32 3D spheroid viability, PI/Hoechst imaging, 72 h; Potency, µM (series often up to 30.7 µM), usual class: inhibitors; 65 tested, 60% active; AID 1347139
MG63 spheroid: kills MG-63 (6-TG R) spheroids in orthogonal 3D test; shares compounds with ATXN2 expr inh; Potency, µM (titrated, usually from 30.7 µM), most hits filed as inhibitors; AID 1347140; 65 tested, 50% active; MG-63 (6-TG R) 3D spheroid viability, PI/Hoechst imaging, 72 h
RD spheroid: RD 3D spheroid viability loss | 65 tested, 50% active | shares compounds with ATXN2 expr inh | RD rhabdomyosarcoma 3D spheroid viability, PI/Hoechst imaging, 72 h | AID 1347141 | Potency, µM (highest dose often 30.7 µM), actives largely listed as inhibitors
* hit, by the source's call; i = inactive; ? = inconclusive; / = not tested or not shown; [ ] = another dose, or the depositor's remark. Unless noted, calls come from the whole dose curve; as a rule, active = well fitted curve in the direction sought with a large enough effect; inconclusive = small, poorly fitted or top-dose-only effect, or another doubt; inactive = no such curve, though single readings can be large; an effect the other way counts as inactive or inconclusive.

SMILES | TGFb inhibitor | S2 tox | ATXN2 expr inh | 12-LOX inh | HepG2 tox | others
CCc1cnc(N2CCC3(CC2)C(=O)Nc2cc(Oc4ccccc4)c(OC)cc23)nc1 | / | / | / | -12%[176 µM] | /
COc1cc2c(c(OC)c1OC)-c1ccc(O)cc1C(NC(C)=O)CC2 (stereo not drawn) | -2% | i | 4% | -1% | 1%
Cn1nc(C(=O)N[C@@H]2COCC[C@@H]2OCc2cscn2)c2ccccc21 | / | / | / | 19% | /
C=C(C)C(=O)OC[N+](C)(C)CCOC(=O)C(O)(c1ccccc1)C1CCCC1 (stereo not drawn) | / | / | / | 10% | /
COc1ccc2c(c1)C1(CCNC1)C(=O)N2 (stereo not drawn) | / | / | / | 63% | /
C#Cc1cccc(Nc2ncnc3cc(OCCOC)c(OCCOC)cc23)c1 | / | ? | ? | -19%[22.9 µM] | / | EBOV entry S4 rt=i;EBOV entry S4 bl=i;EBOV entry S4 grn=i
Oc1ccc2c3c1OC1c4[nH]c5ccccc5c4C[C@@]4(O)C(C2)N(CC2CC2)CC[C@]314 (stereo partly drawn) | -1% | i | 5% | -17% | -9%
Cc1nccc(N2CCN(C)C3(CCC(=O)N(C)CC3)C2)n1 (stereo not drawn) | / | / | / | 14% | /
CCOc1ccccc1NC(=O)NCc1ccc2c(c1)CCN2C(=O)c1ccccc1 | ? | / | / | -13% | -17%
O=c1[nH]c2ccc(Cl)cc2c(N[C@@H]2CN3CCC2CC3)c1-c1nc2ccccc2[nH]1 | / | / | 0.068µM* | -12%[57.4 µM] | / | SK-N-SH 3D tox=0.13µM*;SJ-GBM2 3D tox=0.091µM*;Daoy 3D tox=0.72µM*;TC32 3D caspase=18µM*;TC32 spheroid=13µM*;MG63 spheroid=6.4µM*;RD spheroid=?
C/C=C/c1ccc(OCC(=O)N2CCN(CCOc3ccccc3)CC2)c(OC)c1 | / | / | / | 2% | /
O=[N+]([O-])/C=C\c1c[nH]c2ccccc12 | / | / | / | 33% | /
CC(C)CCN1CC2(C1)C(=O)Nc1ccccc12 | / | / | / | 2%[12.5 µM] | /
c1ccc(CNCCc2c[nH]c3ccccc23)cc1 | -4% | i | / | ? | -33%
Cc1cc(C)cc(N2C(=O)NC(=O)/C(=C\C=C\c3ccco3)C2=O)c1 | ? | ? | ? | ? | -6%
CCCCCC[N+](=O)[O-] | -2% | i | 4% | ? | 2%
CC(C)CCOc1cccc(CCN)c1 | / | / | / | 4% | /
CCCCc1cn(C[C@H]2C[C@@H]3CCN2C[C@@H]3C(=O)Nc2ccccc2)nn1 | / | / | / | 71%[176 µM] | /
